The full data set covers some 8,800 targets. This sample favours those with a hit. About 0.5% of all pairs of compound and target were hits.
Key:
Test in all cases: log2 fold change, soluble protein after heating vs DMSO (PISA); higher = thermal stabilisation; K562 lysate, 10 uM; active = over 0.2 and 3.5 SD of the protein, either way, in both replicates (recomputed)
alvocidib = compound: CN1CC[C@H](c2c(O)cc(O)c3c(=O)cc(-c4ccccc4Cl)oc23)[C@H](O)C1 [alvocidib]
Method in brief: (§1)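 Thermal stability, expressed as log-two fold change relative to solvent controls, is given from duplicates. Crude K562 extract in PBS pH 7.4 with 1 mM MgCl2, at 1 mg/mL protein, was treated with 10 μM compound for 30 min and heated in aliquots for 3 min across 48°C-58°C. After pooling, adjustment to 0.5% NP-40 at 4°C and centrifugation at 21,000xg for 90 min, supernatant protein was measured by TMTpro 16plex LC-MS/MS with channel sums equalised.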

Tubastatin A = compound: CN1CCc2c(c3ccccc3n2Cc2ccc(C(=O)NO)cc2)C1 [Tubastatin A]
Method in brief: as §1

[1] = compound: CNC(=O)C1=CC=CC=C1NC2=NC(=NC=C2Cl)NC3=C(C=C(C=C3)N4CCOCC4)OC
Method in brief: as §1

defactinib = compound: CNC(=O)c1ccc(Nc2ncc(C(F)(F)F)c(NCc3nccnc3N(C)S(C)(=O)=O)n2)cc1 [defactinib]
Method in brief: as §1

[2] = compound: CNc1nc(-c2ccc3c(N)n[nH]c3c2)cc(N2C[C@@H](C(=O)NC3CCCCC3)CC[C@H]2C)n1
Method in brief: as §1

encorafenib = compound: COC(=O)N[C@@H](C)CNc1nccc(-c2cn(C(C)C)nc2-c2cc(Cl)cc(NS(C)(=O)=O)c2F)n1 [encorafenib]
Method in brief: as §1

[3] = compound: COC(=O)[C@H](CCSC)NC(=O)C1=C(C=C(C=C1)NC[C@H](CS)N)C2=CC=CC=C2
Method in brief: as §1

alisertib = compound: COc1cc(Nc2ncc3c(n2)-c2ccc(Cl)cc2C(c2c(F)cccc2OC)=NC3)ccc1C(=O)O [alisertib]
Method in brief: as §1

[4] = compound: COc1cc2nc(-c3cc(F)ccc3O)nc(N[C@@H]3CNC[C@H]3C(C)(C)O)c2cc1OC
Method in brief: as §1

gefitinib = compound: COc1cc2ncnc(Nc3ccc(F)c(Cl)c3)c2cc1OCCCN1CCOCC1 [gefitinib]
Method in brief: as §1

lapatinib = compound: CS(=O)(=O)CCNCc1ccc(-c2ccc3ncnc(Nc4ccc(OCc5cccc(F)c5)c(Cl)c4)c3c2)o1 [lapatinib]
Method in brief: as §1

crizotinib = compound: C[C@@H](Oc1cc(-c2cnn(C3CCNCC3)c2)cnc1N)c1c(Cl)ccc(F)c1Cl [crizotinib]
Method in brief: as §1

[5] = compound: C[C@H](C1=CC=C(C=C1)C(=O)NC2=C3C=CNC3=NC=C2)N
Method in brief: as §1

duvelisib = compound: C[C@H](Nc1ncnc2nc[nH]c12)c1cc2cccc(Cl)c2c(=O)n1-c1ccccc1 [duvelisib]
Method in brief: as §1

gandotinib = compound: Cc1cc(Nc2cc(CN3CCOCC3)c3nc(C)c(Cc4ccc(Cl)cc4F)n3n2)n[nH]1 [gandotinib]
Method in brief: as §1

tozasertib = compound: Cc1cc(Nc2cc(N3CCN(C)CC3)nc(Sc3ccc(NC(=O)C4CC4)cc3)n2)n[nH]1 [tozasertib]
Method in brief: as §1

doramapimod = compound: Cc1ccc(-n2nc(C(C)(C)C)cc2NC(=O)Nc2ccc(OCCN3CCOCC3)c3ccccc23)cc1 [doramapimod]
Method in brief: as §1

[6] = compound: Cc1cccc(CC(=O)N2CCc3c2ccc(-c2cn(C)c4ncnc(N)c24)c3F)n1
Method in brief: as §1

pictilisib = compound: CS(=O)(=O)N1CCN(Cc2cc3nc(-c4cccc5[nH]ncc45)nc(N4CCOCC4)c3s2)CC1 [pictilisib]
Method in brief: as §1

bafetinib = compound: Cc1ccc(NC(=O)c2ccc(CN3CC[C@H](N(C)C)C3)c(C(F)(F)F)c2)cc1Nc1nccc(-c2cncnc2)n1 [bafetinib]
Method in brief: as §1

Measured: log2 fold change

ELAVL4 (UniProt P26378)
UniProt P26378, sequence (P26378 whole entry, looked up): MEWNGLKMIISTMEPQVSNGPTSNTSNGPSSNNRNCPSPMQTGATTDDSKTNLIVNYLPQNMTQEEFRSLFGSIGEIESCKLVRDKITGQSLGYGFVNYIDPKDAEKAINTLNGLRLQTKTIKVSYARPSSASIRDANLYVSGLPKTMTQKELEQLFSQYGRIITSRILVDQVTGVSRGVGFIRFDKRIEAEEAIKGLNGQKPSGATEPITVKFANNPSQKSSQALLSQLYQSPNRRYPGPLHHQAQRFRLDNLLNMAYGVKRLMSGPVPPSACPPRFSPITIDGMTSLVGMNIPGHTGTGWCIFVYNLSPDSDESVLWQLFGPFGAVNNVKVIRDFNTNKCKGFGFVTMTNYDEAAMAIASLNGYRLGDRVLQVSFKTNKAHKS
inactive: alvocidib 0.019 | Tubastatin A -0.125 | [1] 0.036 | defactinib -0.007 | [2] -0.003 | encorafenib 0.003 | [3] 0.211 | alisertib 0.136 | [4] -0.031 | gefitinib 0.056 | lapatinib -0.017 | crizotinib -0.065 | [5] -0.064 | duvelisib 0.03 | gandotinib -0.034 | tozasertib 0.05 | doramapimod 0.035 | [6] -0.061

FIG4 (UniProt Q92562)
UniProt Q92562, sequence (Q92562 whole entry, looked up): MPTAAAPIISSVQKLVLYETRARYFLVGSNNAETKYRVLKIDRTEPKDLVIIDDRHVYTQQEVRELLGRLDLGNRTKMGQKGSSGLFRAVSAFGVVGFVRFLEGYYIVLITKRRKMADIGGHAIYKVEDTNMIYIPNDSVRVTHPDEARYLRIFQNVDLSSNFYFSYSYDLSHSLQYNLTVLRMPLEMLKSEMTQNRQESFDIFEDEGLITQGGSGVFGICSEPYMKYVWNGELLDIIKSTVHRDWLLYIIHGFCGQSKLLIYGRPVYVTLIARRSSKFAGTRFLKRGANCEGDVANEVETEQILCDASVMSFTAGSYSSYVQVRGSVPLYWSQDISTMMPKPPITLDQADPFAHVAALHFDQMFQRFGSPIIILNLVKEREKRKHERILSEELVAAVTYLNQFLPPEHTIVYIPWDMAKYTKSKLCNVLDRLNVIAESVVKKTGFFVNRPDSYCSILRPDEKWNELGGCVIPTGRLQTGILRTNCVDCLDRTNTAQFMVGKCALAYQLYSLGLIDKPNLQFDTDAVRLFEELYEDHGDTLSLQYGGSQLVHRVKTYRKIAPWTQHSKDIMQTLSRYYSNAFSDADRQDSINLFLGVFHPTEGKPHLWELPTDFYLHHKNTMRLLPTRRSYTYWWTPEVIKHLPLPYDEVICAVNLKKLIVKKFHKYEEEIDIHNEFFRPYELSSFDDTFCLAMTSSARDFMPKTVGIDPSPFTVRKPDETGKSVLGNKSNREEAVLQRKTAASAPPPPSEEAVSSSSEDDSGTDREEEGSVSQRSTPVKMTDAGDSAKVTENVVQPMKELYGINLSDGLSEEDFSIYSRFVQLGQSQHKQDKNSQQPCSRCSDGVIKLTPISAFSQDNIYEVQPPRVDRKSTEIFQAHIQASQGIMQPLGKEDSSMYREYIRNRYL
inactive: alvocidib -0.106 | Tubastatin A 0.012 | [1] -0.004 | defactinib -0.039 | [2] -0.016 | encorafenib 0.064 | [3] 0.037 | alisertib -0.145 | [4] 0.079 | gefitinib 0.148 | lapatinib -0.065 | pictilisib 0.12 | crizotinib -0.016 | [5] 0.039 | duvelisib -0.023 | gandotinib -0.099 | tozasertib -0.112 | doramapimod -0.067 | bafetinib -0.09 | [6] 0.058

FCHO1 (UniProt O14526)
UniProt O14526, sequence (O14526 whole entry, looked up): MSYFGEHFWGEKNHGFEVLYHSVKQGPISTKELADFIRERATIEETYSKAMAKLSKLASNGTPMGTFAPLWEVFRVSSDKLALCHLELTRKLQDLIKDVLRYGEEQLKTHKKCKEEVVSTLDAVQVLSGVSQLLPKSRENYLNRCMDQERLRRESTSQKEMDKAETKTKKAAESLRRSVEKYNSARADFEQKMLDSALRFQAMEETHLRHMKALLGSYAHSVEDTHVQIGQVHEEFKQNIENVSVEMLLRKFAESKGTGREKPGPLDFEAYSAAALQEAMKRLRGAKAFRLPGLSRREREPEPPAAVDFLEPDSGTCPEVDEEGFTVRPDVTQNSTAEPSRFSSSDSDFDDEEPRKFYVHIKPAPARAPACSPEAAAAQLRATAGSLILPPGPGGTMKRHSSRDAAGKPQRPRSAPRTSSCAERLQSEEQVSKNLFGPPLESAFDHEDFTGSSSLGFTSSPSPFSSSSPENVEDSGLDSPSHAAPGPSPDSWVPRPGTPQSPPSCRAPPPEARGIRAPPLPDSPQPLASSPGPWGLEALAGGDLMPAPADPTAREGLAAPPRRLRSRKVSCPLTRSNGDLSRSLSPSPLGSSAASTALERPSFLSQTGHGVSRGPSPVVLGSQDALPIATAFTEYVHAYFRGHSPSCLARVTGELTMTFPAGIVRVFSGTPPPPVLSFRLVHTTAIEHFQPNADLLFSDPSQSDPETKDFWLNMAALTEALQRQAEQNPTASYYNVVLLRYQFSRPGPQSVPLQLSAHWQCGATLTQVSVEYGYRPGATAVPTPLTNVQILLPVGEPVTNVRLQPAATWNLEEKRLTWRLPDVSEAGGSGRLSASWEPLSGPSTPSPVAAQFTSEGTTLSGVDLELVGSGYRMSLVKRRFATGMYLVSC
inactive: alvocidib 0.027 | Tubastatin A -0.188 | [1] 0.038 | defactinib 0.039 | [2] 0.038 | encorafenib 0.009 | [3] 0.076 | alisertib 0.009 | [4] -0.021 | gefitinib 0.003 | lapatinib -0.034 | pictilisib 0.027 | crizotinib -0.072 | [5] -0.061 | duvelisib -0.025 | gandotinib -0.027 | tozasertib 0.027 | doramapimod -0.039 | bafetinib -0.141 | [6] 0.058

DYRK1A (UniProt Q13627)
inactive: alvocidib 0.106 | Tubastatin A -0.088 | [1] 0.113 | defactinib 0.016 | [2] -0.034 | encorafenib 0.024 | [3] 0.002 | alisertib -0.008 | [4] 0.017 | gefitinib 0.007 | lapatinib -0.024 | pictilisib -0.003 | crizotinib 0.018 | [5] 0.055 | duvelisib -0.021 | gandotinib -0.012 | tozasertib 0.03 | doramapimod -0.06 | bafetinib -0.028 | [6] -0.021

GCDH (UniProt Q92947)
UniProt Q92947, sequence (Q92947 whole entry, looked up): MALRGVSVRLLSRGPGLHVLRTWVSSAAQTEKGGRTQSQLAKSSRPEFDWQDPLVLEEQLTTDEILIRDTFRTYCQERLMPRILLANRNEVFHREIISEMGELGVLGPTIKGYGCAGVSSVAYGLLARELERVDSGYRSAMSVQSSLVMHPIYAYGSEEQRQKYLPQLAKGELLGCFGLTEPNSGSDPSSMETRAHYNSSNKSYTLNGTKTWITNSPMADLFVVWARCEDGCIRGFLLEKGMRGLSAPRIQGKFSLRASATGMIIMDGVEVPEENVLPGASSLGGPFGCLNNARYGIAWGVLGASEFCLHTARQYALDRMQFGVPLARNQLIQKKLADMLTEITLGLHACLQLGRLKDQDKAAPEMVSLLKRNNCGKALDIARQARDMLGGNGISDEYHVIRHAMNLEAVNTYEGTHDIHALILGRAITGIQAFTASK
inactive: alvocidib 0.018 | Tubastatin A -0.069 | [1] -0.049 | defactinib 0.004 | [2] 0.057 | encorafenib -0.049 | [3] 0.159 | alisertib 0.049 | [4] 0.006 | gefitinib -0.004 | lapatinib 0.016 | pictilisib 0.012 | crizotinib -0.017 | [5] 0.013 | duvelisib 0.19 | gandotinib -0.005 | tozasertib 0.007 | doramapimod -0.026 | bafetinib 0.047 | [6] -0.004

EIF1 (UniProt P41567)
UniProt P41567, sequence (P41567 whole entry, looked up): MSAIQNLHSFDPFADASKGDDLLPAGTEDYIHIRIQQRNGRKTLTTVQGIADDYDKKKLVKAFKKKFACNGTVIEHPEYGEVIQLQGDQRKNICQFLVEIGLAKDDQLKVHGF
active: gefitinib -0.247
inactive: alvocidib -0.033 | Tubastatin A 0.084 | [1] -0.039 | defactinib -0.013 | [2] -0.02 | encorafenib -0.017 | [3] -0.032 | alisertib -0.006 | [4] 0.005 | lapatinib 0.053 | pictilisib 0.016 | crizotinib 0.002 | [5] -0.051 | duvelisib 0.044 | gandotinib 0.068 | tozasertib -0.008 | doramapimod -0.092 | bafetinib 0.052 | [6] 0.021

EMP3 (UniProt P54852)
UniProt P54852, sequence (P54852 whole entry, looked up): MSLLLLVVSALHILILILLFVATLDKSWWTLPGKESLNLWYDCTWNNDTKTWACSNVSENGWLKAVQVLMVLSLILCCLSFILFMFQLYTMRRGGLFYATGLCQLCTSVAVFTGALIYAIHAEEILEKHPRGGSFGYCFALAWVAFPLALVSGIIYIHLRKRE
active: [5] -0.763 | gandotinib 0.351 | [6] 0.329
inactive: alvocidib -0.227 | Tubastatin A -0.021 | [1] 0.067 | defactinib 0.009 | [2] 0.056 | encorafenib -0.016 | [3] 0.022 | alisertib 0.053 | [4] 0.052 | gefitinib -0.071 | lapatinib 0 | pictilisib -0.03 | crizotinib -0.002 | duvelisib 0 | tozasertib -0.078 | doramapimod 0.029 | bafetinib -0.019

Reference: the supplement of paper PMC10849652
